Bioassay records: PubChem, Bradner/Qi Labs at DFCI
The entries come from a sample that favours hits as a whole.
CBX7 inh: inhibitors of human CBX7 binding to H3K27me3 peptide; normalised signal (fraction of DMSO) (concentration not given with the values); 66,000 compounds, 1.1% hits; O95931; AlphaScreen His6-CBX7 / biotin-H3K27me3 peptide binding; active compounds read low; in the data active = normalised signal below about 0.5
Target sequence (O95931 whole entry, looked up): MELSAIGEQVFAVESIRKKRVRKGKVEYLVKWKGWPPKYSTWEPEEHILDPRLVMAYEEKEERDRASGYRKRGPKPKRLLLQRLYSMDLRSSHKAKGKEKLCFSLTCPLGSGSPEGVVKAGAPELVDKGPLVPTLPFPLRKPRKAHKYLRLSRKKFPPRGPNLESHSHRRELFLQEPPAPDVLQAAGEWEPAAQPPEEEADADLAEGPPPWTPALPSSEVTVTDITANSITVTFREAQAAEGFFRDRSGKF
* = called active by the depositor; ! = not active in a repeat.

SMILES | CBX7 inh
O=C(O)c1ccc2[nH]c(=O)c(Cc3ccc(F)c(F)c3)nc2c1 | 0.887
Cn1c(NCc2ccc3c(c2)OCO3)nc2ccccc21 | 0.906
CCc1ccc(-c2nc(CSCC(=O)NCCN(C)C)c(C)o2)cc1 | 1.21
Cc1cc(N2CCC(C)CC2)nc2ccc(NC(=O)c3cccs3)cc12 | 0.713
Fc1ccc(Nc2c(-c3ccccn3)nc3ccc(Cl)cn23)cc1 | 0.858
CCOC(=O)c1[nH]cnc1C(=O)Nc1ccc(Br)cc1 | 0.976
Cc1ccccc1Oc1cc([N+](=O)[O-])cc2c1C(=O)Nc1cc(Cl)ccc1O2 | 0.0842*
Cc1c(-c2ccccc2)nc2sc3c(c2c1N)CCCC3 | 0.474*
CCCCN(C)S(=O)(=O)c1ccc(C(=O)Nc2nnc(-c3ccccc3Cl)o2)cc1 | 0.911
Cc1ccc(-c2nnc(Nc3ccc(Cl)cc3)c3ccccc23)cc1S(=O)(=O)NCCO | 0.817
Oc1cccc(-c2nc(-c3ccccc3)c(-c3ccccc3)[nH]2)c1 | 0.341*
CCC(C(=O)c1ccccc1)c1nc2ccccc2[nH]c1=O (centres undefined) | 1.05
O=C(O)c1ccc(Nc2nc(-c3ccccn3)cs2)cc1 | 0.181*
CCc1nnc(NC(=O)c2ccc(S(=O)(=O)N(C)Cc3ccccc3)cc2)o1 | 0.431*
COC(=O)c1ccc(C(=O)Nc2ccccc2-c2nc3ccccc3s2)cc1 | 1.08
CC(C)Cc1ccc(-c2csc(Nc3ccc(Oc4ccccc4)cc3)n2)cc1 | 0.487*
COC(=O)CC1Oc2ccc(Cl)cc2NC1=O (centres undefined) | 0.963
CC(NC(=O)CCc1nc2ccccc2n(Cc2c(F)cccc2Cl)c1=O)c1ccccc1 (centres undefined) | 0.968
COc1ccc(-n2c(-c3ccc(C)cc3)cc3c2CC(C)(C)CC3=O)cc1 | 0.953
O=c1[nH]c2ccc(NCc3ccc(F)cc3)cc2[nH]1 | 0.915
Cc1nnc(NC(=O)c2ccc(S(=O)(=O)N(C)c3ccccc3)cc2)o1 | 0.781
COc1ccccc1-c1nnc(NC(=O)c2ccc(S(=O)(=O)N(C)Cc3ccccc3)cc2)o1 | 0.000854*
CC(C)n1cnc2cc(NCc3ccncc3)ccc21 | 0.932
COc1ccccc1CNc1nc(Cc2ccccc2)nc2sc3c(c12)CCCC3 | 1.06
CN(Cc1ccccc1)S(=O)(=O)c1ccc(C(=O)Nc2nnc(-c3ccc(F)cc3)o2)cc1 | 0.142*
SMILES | CBX7 inh
Cc1ccccc1Nc1c(-c2ccccn2)nc2ccc(Cl)cn12 | 0.959
Cc1cccc(OCC(=O)Nc2c(C(=O)c3ccc(Br)cc3)oc3ccccc23)c1 | 1.09
Nc1c2c(nc3sc4c(c13)CCCCC4)CCCCC2 | 0.952
COc1ccc(N2CCN(C(c3cccs3)C(C)NS(=O)(=O)c3ccccc3)CC2)cc1 (centres undefined) | 0.476*
CC1CN(S(=O)(=O)c2ccc(C(=O)Nc3nnc(-c4cccs4)o3)cc2)CC(C)O1 (centres undefined) | 0.77
Cc1cccn2cc(-c3ccc(S(=O)(=O)N4CCCCCC4)cc3)nc12 | 1.03
CC(Oc1ccc(F)cc1)C(=O)Nc1c(C(=O)c2ccccc2)oc2ccccc12 (centres undefined) | 1.35
COc1ccc(-n2c(-c3ccc(Cl)cc3)cc3c2CC(C)(C)CC3=O)cc1 | 0.876
O=C(Nc1cccc(Cl)c1)c1noc2c1CCCCC2 | 1.1
Cc1ccc(NC(=O)CSc2nccn2-c2ccc(Cl)cc2)c(C)c1 | 0.826
Cc1ccc(C)c(-c2[nH]c(-c3ccc(O)cc3)nc2-c2ccccc2)c1 | 0.58
COCCOc1cc([N+](=O)[O-])cc2c1C(=O)Nc1ccccc1O2 | 0.65
Cc1nc(NS(=O)(=O)c2ccccc2)sc1C(=O)Nc1ccccc1 | 1
CCOc1cc2c(cc1OC)C(c1ccc(F)cc1)NCC2 (centres undefined) | 1.03
COc1ccccc1-n1c(-c2ccc(C)cc2)cc2c1CC(C)(C)CC2=O | 0.317*
CCC(C)N1C(=O)CN(C2CCC(C)CC2)C(=O)C1c1ccc(OC)c(OC)c1 (centres undefined) | 0.981
Cc1ccccc1-n1nc2c(c1NC(=O)COc1ccc3ccccc3c1)CS(=O)(=O)C2 | 1.02
O=C(C1CCC1)N1CCc2cc(S(=O)(=O)N3CCN(C4CCCCC4)CC3)ccc21 | 1.04
O=S(=O)(Nc1nccs1)c1ccc(Nc2nnc(-c3ccc(Cl)cc3)c3ccccc23)cc1 | 0.23*
CCOC(=O)c1c(NC(=O)C(C)Oc2ccc(F)cc2)sc2c1CCC(CC)C2 (centres undefined) | 1.13
CCc1ccc(-c2nc(CN3CCC(C(=O)NC4CCCCC4)CC3)c(C)o2)cc1 | 0.888
COc1ccc(-c2csc(Nc3ccc(Oc4ccccc4)cc3)n2)cc1Br | 0.419*!
CCC(C)NC(=O)c1cc(=O)[nH]c2ccc(S(=O)(=O)N3CCCCCC3)cc12 (centres undefined) | 1.03
Oc1ccc(-c2nc(-c3ccccc3)c(-c3ccc(F)cc3)[nH]2)cc1O | 0.776
O=C(Nc1ncc(Cc2ccccc2Cl)s1)c1cccc2ccccc12 | 0.902
SMILES | CBX7 inh
Cc1ccc(Oc2cc([N+](=O)[O-])cc3c2C(=O)Nc2ccccc2O3)cc1 | 0.579
CCCCc1nc2ccccc2c(NC(=O)CN2CCN(C(=O)c3ccco3)CC2)c1CCC | 0.964
CC1CCN(C(=O)CN2C(=O)CSc3ccc(S(=O)(=O)N4CCOCC4)cc32)CC1 | 1.04
O=C(CS(=O)(=O)c1nc(-c2ccccc2)cn1-c1ccc(Cl)cc1)Nc1ccc(F)cc1 | 0.856
Cc1ccc(CNc2ccc3c(c2)ncn3C(C)(C)C)cc1 | 0.408*
O=S(=O)(NCC(Nc1ccccc1)c1ccccc1)c1ccc(Cl)cc1 (centres undefined) | 0.984
COc1ccc(CNC(=O)c2ccc(CNS(=O)(=O)c3ccccc3)cc2)cc1 | 0.986
CCOC(=O)c1oc2ccccc2c1NC(=O)c1ccc(S(=O)(=O)N(C)Cc2ccccc2)cc1 | 1.05
Cc1ccc2nc(-c3ccncc3)c(Nc3ccccc3C)n2c1 | 0.893
Cc1ccc2c(c1)-c1c(cnn1CC(=O)NCc1ccc(F)cc1)CO2 | 1.09
O=C(Nc1cc(-c2nc3ccccc3s2)ccc1Cl)c1ncn[nH]1 | 0.848
COCc1nnc(NC(=O)c2ccc(S(=O)(=O)N3CC(C)CC(C)C3)cc2)o1 (centres undefined) | 0.821
Clc1ccc2nc(-c3ccccc3)c(Nc3ccc4c(c3)OCCO4)n2c1 | 1.07
Cc1ccc(-c2nc(CS(=O)(=O)CC(=O)NCCc3ccc(Cl)cc3)c(C)o2)cc1 | 0.956
COc1ccc(-c2csc(NC(=O)c3ccc(Oc4ccccc4)cc3)n2)c(OC)c1 | 0.832
CCOC(=O)c1c(NC(=O)Cn2cnc3ccccc32)sc2c1CCCC2 | 0.917
COc1cccc(-c2nnc(NC(=O)c3ccc(S(=O)(=O)N(C)Cc4ccccc4)cc3)o2)c1 | 0.103*
COc1ccccc1Nc1nc(-c2ccncc2)nc2ccccc12 | 0.329*
CCN(C(=O)CCc1nc(-c2ccccc2F)no1)c1cccc(Cl)c1 | 0.929
